Source: PubChem (National Center for Advancing Translational Sciences (NCATS))
Rows were chosen to be rich in hits. Some 22% of all compounds tested hit in one or more screens of this group.
Shiga toxin inh – Shiga toxin inhibition; Vero cells, Shiga toxin protein synthesis inhibition reporter; inhibition, % at 38.7 µM; hit rate 9.2% among 290,000; AID 2315; in the data active = inhibition mostly above about 28%, no sharp cut-off; inactive = mostly below about 43%; note: 0% is about no effect
Pf growth 48h – inhibits P. falciparum growth in the first generation, 48 h | Potency, µM (doses to about 28.7 µM), inactives show top-dose activity change, negative = inhibition, actives largely listed as inhibitors | P. falciparum luciferase growth in erythrocytes, 48 h | hit rate 5.9% among 310,000; note: potency is the fitted concentration of half-maximal effect; % is set by controls: 0 for no effect and ±100 for the full control effect
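Parasite viability was followed by luminescence of a genomically integrated firefly luciferase. Cultures held 0.1% parasitemia at 2% hematocrit (final), incubated under 5% CO2 at 37 C.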
CHX counter – affects cycloheximide protein synthesis inhibition readout, counter-screen; cell reporter, cycloheximide protein synthesis inhibition counterscreen; max response, %; hit rate 12% among 300,000; in the data active = max response mostly above about 13%, no sharp cut-off; inactive = mostly below about 14%; note: read at 38.3 µM for the half of the compounds with a filed dose; 0% is about no effect
Pf growth 96h – P. falciparum growth inhibition at 96 hours; P. falciparum luciferase reporter growth, 96 h; Potency, µM (highest dose often 28.7 µM), inactives show top-dose activity change, negative = inhibition, hits mostly inhibitors; hit rate 6.9% among 320,000; AID 504834; note: potency is the fitted concentration of half-maximal effect; % is set by controls: 0 for no effect and ±100 for the full control effect
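Compounds incubated with erythrocytes infected by luciferase-expressing P. falciparum (2% hematocrit, 0.05% parasitemia final) for 96 hours, 37 C in 5% CO2. Growth inhibition scored as decreased luciferase luminescence.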
LmPK inh – LmPK (Leishmania mexicana) enzyme inhibition; purified LmPK, Kinase-Glo ATP luminescence, 1 h; Q27686; hit rate 0.37% among 290,000; AID 1721; Potency, µM (highest dose often 57.5 µM), inactives show at the top dose activity change, negative = inhibition, usual class: inhibitors; note: potency is the fitted concentration of half-maximal effect; % is set by controls: 0 for no effect and ±100 for the full control effect
Target sequence (Q27686 whole entry, looked up): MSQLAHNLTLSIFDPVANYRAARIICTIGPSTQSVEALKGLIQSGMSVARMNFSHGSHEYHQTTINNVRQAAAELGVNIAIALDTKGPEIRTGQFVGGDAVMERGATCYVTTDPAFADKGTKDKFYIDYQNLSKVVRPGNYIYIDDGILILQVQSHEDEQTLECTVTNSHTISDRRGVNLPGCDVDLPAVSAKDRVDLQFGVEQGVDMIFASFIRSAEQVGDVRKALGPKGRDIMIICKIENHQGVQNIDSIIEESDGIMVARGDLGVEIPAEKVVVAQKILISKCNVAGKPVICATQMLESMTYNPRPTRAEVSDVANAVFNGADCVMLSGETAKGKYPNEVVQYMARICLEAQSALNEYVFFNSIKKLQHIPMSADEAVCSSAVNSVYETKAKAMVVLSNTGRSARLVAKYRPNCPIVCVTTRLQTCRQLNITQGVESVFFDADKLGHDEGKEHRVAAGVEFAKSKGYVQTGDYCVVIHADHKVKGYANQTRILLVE
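Pyruvate kinase activity monitored as ATP production (luciferase luminescence). Conditions: 0.1 nM enzyme, 0.5 mM PEP, 0.1 mM ADP, 1 h, RT; normalized against uninhibited and no-enzyme wells.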
* hit, by the source's call; ? = inconclusive; · = no result given; + = active, no number. Unless noted, calls come from the whole dose curve; as a rule, active = well fitted inhibition curve with a large enough effect; inconclusive = small, poorly fitted or top-dose-only effect, or another doubt; inactive = no such curve, though single readings can be large or run the other way.

SMILES	Shiga toxin inh	Pf growth 48h	CHX counter	Pf growth 96h	LmPK inh
Cc1cc(=O)oc2cc(OCC(=O)NCc3ccccn3)ccc12	-12	?	-2	?	1%
Clc1ccc2c(NCc3cccs3)ncnc2c1	-7	·	2	23%	1%
COc1ccc(-c2cc3nc(C4CCN(C(=O)OC(C)(C)C)CC4)c(C(=O)O)cn3n2)cc1	-3	1.3µM*	-1	16%	-4%
COc1cccc(CNC(=O)CCNC(=O)C2CCN(S(=O)(=O)c3ccccc3)CC2)c1	4	-4%	-3	-16%	-15%
O=C(NCc1ccccc1)c1c[nH]c2ccc(S(=O)(=O)Nc3ccc4c(c3)OCCO4)cc2c1=O	49*	?	12	15µM*	7%
COc1cccc(-c2nc(CS(=O)(=O)CC(=O)NCCc3cc(OC)ccc3OC)c(C)o2)c1	-4	-28%	0	13µM*	1%
O=C(Cc1c(F)cccc1Cl)Nc1ccncc1	-5	0%	-2	6%	0%
C/C(N=Nc1nc2ccccc2s1)=N\Nc1ccccc1O	30	2.6µM*	11	8%	-4%
COc1cccc(CC(=O)N2CCC(n3nccc3NC(=O)C3CCOC3)CC2)c1 (configuration not stated)	-12	-6%	-4	10%	-6%
COc1ccc(OCc2cc(C(=O)N(C)Cc3nnc(C)o3)no2)c(Cl)c1	111*	119%	29*	2%	1%
Cc1cnc(C(=O)OCC(=O)Nc2c(Cl)cc(Cl)cc2Cl)cn1	·	-5%	·	-27%	·
C#CC[N+]1(CC#Cc2cccc3ccccc23)CCOCC1	-1	3.7µM*	1	-5%	3%
O=C(Nc1ccc(Cl)cc1F)C1CC(=O)N(Cc2ccco2)C1 (configuration not stated)	·	?	·	11%	·
Cc1ccc2c(C(=O)N3CCN(c4ccccc4)CC3)cc(-c3cccnc3)nc2c1C	-5	2.3µM*	-4	-16%	4%
COc1ccc(-c2cc(C(=O)Nc3cccnc3)no2)cc1OC	60*	83%	32*	31%	3%
O=C(O)Cc1ccc(NC(=O)c2ccc(NC(=O)c3ccco3)cc2)cc1	18	·	-1	9%	-6%
COCCn1cnc2c1-c1ccc(OC)c(c1)OC/C=C\COc1cccc-2c1	-6	·	16	·	·
COc1ccccc1C(=O)Nc1ccc2c(C)cc(=O)oc2c1	107*	136%	35*	9%	-3%
CC1CN(CCc2ccccc2)c2nc3c(c(=O)n(C)c(=O)n3C)n2C1 (configuration not stated)	-3	-8%	-6	?	-9%
O=C(NCc1cccnc1)c1ccc(-c2ccccc2[N+](=O)[O-])o1	40*	15%	11	37%	4%
C#CCNC(=O)C1CCN(c2ccc(S(=O)(=O)N3CCOCC3)cc2Cl)CC1	-10	?	-3	?	3%
CC(C)n1ncc2c(C(=O)O)cc(C3CC3)nc21	-12	-2%	-3	19%	16%
N=c1nc(N)nc2n1NC(c1ccc(F)cc1)=CS2	47	10%	20*	?	-1%
COC(=O)c1ccc(C(=O)OC)c(NC(=O)CSCc2ccccc2Br)c1	-11	5%	-3	32%	4%
CC(C)Nc1nc(-c2ccccc2)nnc1-c1ccccc1	-12	?	-1	?	1%
SMILES	Shiga toxin inh	Pf growth 48h	CHX counter	Pf growth 96h	LmPK inh
CCOc1ccc(CCNC(=O)c2ccc3nc(CC)c(CC)nc3c2)cc1	15	-12%	0	13µM*	-5%
Cc1ccc2c(c1)C(=NC1CCCCC1)c1cc3ccccc3nc1-2	41*	172%	51*	267%	-5%
COc1ccc(-c2cc(C(=O)N3CCCc4ccccc43)no2)cc1OC	-16	?	18	33%	-1%
Cc1oc(-c2cccc3ccccc23)nc1CN1CCN(c2ncnc3ccccc23)CC1	-6	?	6	1%	2%
O=C(Nc1cccc(O)c1)c1ccccc1	38*	49%	20*	-13%	-14%
Cc1ccc(S(=O)(=O)Nc2c(C)n(C)n(-c3ccccc3)c2=O)cc1C(=O)OC(C)C(=O)N(C)c1ccccc1 (configuration not stated)	-3	-22%	-3	15µM*	5%
CCOc1ccc(S(=O)(=O)N2CCN(C(=O)CN3C(=O)NC(C)(C)C3=O)CC2)cc1	·	-7%	·	-27%	·
CC(=Nc1ccccc1)C1=C(O)COC1=O	-18	·	-3	-5%	9%
O=[N+]([O-])c1ncccc1OCc1ccc(Cl)c(Cl)c1	58*	26%	38*	18%	-2%
CC(Sc1nnc(NCc2ccccc2)s1)C(=O)Nc1ccc2c(c1)C(=O)c1ccccc1C2=O (configuration not stated)	64*	40%	63*	2%	-5%
CCCCCCC(=O)Nc1ccc(Cl)cn1	100*	59%	32*	·	4%
CN(C)c1ccc(C(=O)N2CCN(c3cc(C(F)(F)F)nc4ccccc34)CC2)cc1	28	?	-4	13µM*	8%
COCCN(C(=S)Nc1ccc(C)cc1C)C(C)c1ccco1 (configuration not stated)	15	?	19*	7%	3%
Cc1onc(-c2ccccc2)c1-c1csc(N/N=C/c2ccccc2)n1	18	?	2	?	1%
O=c1[nH]c(=O)n(CCC2=CCCCC2)c(O)c1C=Nc1cccc(F)c1	-18	15%	8	54%	1%
Cc1cc(-c2ccc(N=Nc3c(S(=O)(=O)O)cc4cc(S(=O)(=O)O)cc(N)c4c3O)c(C)c2)ccc1N=Nc1c(S(=O)(=O)O)cc2cc(S(=O)(=O)O)cc(N)c2c1O	·	6.6µM*	·	9.5µM*	·
CCc1c(C(=O)N/N=C/c2ccsc2)csc1C	+	-23%	39*	20%	0%
O=C(OCCc1cc2ccccc2c(=O)o1)c1ccc(C(F)(F)F)cc1	·	22%	·	25%	·
O=C(NCCc1ccccn1)c1nc(Cn2ccc([N+](=O)[O-])n2)no1	-13	20%	-2	?	-1%
CCC[C@H](CN[C@@H](CNC)[C@H](C)O)NCCc1ccc(OC)cc1	-9	-28%	-1	?	-1%
CCOC(=O)C1=C(C)NC(=O)NC1c1ccc(OC(=O)c2ccco2)cc1 (configuration not stated)	-8	10%	-3	7.4µM*	4%
Cc1ccc(NC(=O)c2ccc3nc[nH]c3c2)c(O)c1	74*	282%	33*	282%	2%
COc1ccc2ccc(OCC(=O)NCC3CCCO3)cc2c1 (configuration not stated)	·	-12%	·	-1%	·
CCOc1cc(CNCCc2c[nH]c3ccccc23)cc(Cl)c1OC	-6	?	-2	6.6µM*	5%
